Values joined by “and” are separate entries in the source; they are usually repeats but may differ in a detail not shown here. Identical values can stand only once. Hit rate of the full screen: of about 140,000 compounds, about 320 (0.23%) were called active. No stated cut-off is given here; in the data, active means z-score mostly below about -2.9 (no sharp cut-off); inactive means mostly above about -1.9. The entries come from a sample that favours actives as a whole. Where a structure was tested more than once in an assay, its records may differ in their call.

The experiment has as its system CapD gamma-glutamyltranspeptidase (Bacillus anthracis Ames Ancestor). Nature of the experiment: Bacillus anthracis CapD inhibitors, primary screen, biochemical, fluorescence intensity (AID 492967). As to conditions: purified CapD enzyme, fluorescence intensity read-out; stronger effect = lower value.
Turning to `Nc1ccc2c(c1)C/C(=C\c1ccco1)C2=O`, the z-score was -3.17 (inactive).

In the case of `Cc1cccc(-n2nc3c(c2NC(=O)/C=C\c2ccco2)CSC3)c1C`, the z-score is -4.94 (active).

`COc1ccc2oc(=O)c(C(=O)NC(C)(C)C)cc2c1`: the z-score is 13.9 (inactive). As for `O=C(OCC(=O)N1CCCCC1)c1ccc(OC(F)(F)F)cc1`, the z-score is 0.135 (inactive). As for `CC(NC(=O)Cn1nc(-c2ccc(Cl)cc2)c2ccccc2c1=O)c1ccccc1` (centres undefined), the figure is -0.405 (inactive). The value for `CSc1ccc(-c2ncnn2-c2ccc(Cl)cc2)cc1` was -0.715 (inactive); that for `O=C1C2C3c4ccccc4C(c4ccccc43)C2C(=O)N1c1ccccc1Cl` (centres undefined) was 0.425 (inactive); that for `O=C(O)c1cc2ccccc2c(=O)s1` was 0.97 (inactive). The value for `CCN(CC)C(=O)Cn1ncc2c3ccccc3n(Cc3ccccc3)c2c1=O` was 2.73 (inactive).

For the molecule `O=C(O)Cn1cc(/C=C2\C(=O)NN(c3ccccc3)C2=O)c2ccccc21`, the z-score is -6.26 (active). The value for `O=c1cc(CO)oc(C(Nc2cccc(C(F)(F)F)c2)c2ccccn2)c1O` (centres undefined) was -6.66 (active); that for `CC1(C)c2ccccc2N2CCC(=O)NC21/C=C/c1cccnc1` (centres undefined) was 0.115 (inactive). The value for `CN1C(=O)C(=Cc2cn(CC(=O)NCc3ccco3)c3ccccc23)C(=O)N(C)C1=O` was -0.57 (inactive). As for `O=C(O)CSc1ncn(-c2ccccc2)n1`, the figure is 0.115 (inactive); as for `CC(C)C(=O)Nc1c2c(nn1-c1ccccc1)CSC2`, 0.225 (inactive); as for `O=C(c1ccc(C(F)(F)F)cc1)N1CCC(c2nnc(-c3ccccc3)o2)CC1`, -0.12 (inactive).

On to `Cc1ccc(-c2n[nH]c3c2C(c2ccccc2F)N(c2ccc(F)cc2)C3=O)cc1` (centres undefined), for which the z-score is -0.525 (inactive).

Consider `CCN1C(=O)/C(=C/c2ccccc2)SC1=S`, for which the z-score is 0.005 (inactive). For the molecule `CCOC(=O)c1cc(C#N)c(C)nc1N1CCN(C(=O)OCCN2CCN(Cc3cc4c(cc3Cl)OCO4)CC2)CC1`, the z-score is -0.455 (inactive). As for `CS(=O)(=O)c1nc2ccccc2[nH]1`, the figure is 0.005 (inactive); as for `COCCNC(=O)c1ccc(Cn2c(SCC(=O)NCC3CCCO3)nc3ccc(Br)cc3c2=O)cc1` (centres undefined), -0.085 (inactive); as for `CN(CC(=O)O)S(=O)(=O)c1ccc2oc3ccccc3c2c1`, 0.355 (inactive).

Regarding `COc1ccc(C(=O)N2CCN(C(=O)OCc3ccc(SC(F)(F)F)cc3)CC2)cc1F`, the z-score is 0.325 (inactive). As for `COc1ccccc1C1CCN(C(=O)c2ccccc2C(F)(F)F)CC1`, the figure is 0.315 (inactive). As for `CCOC(=O)C1C(=O)CN(c2ccccc2)C1=O` (centres undefined), the figure is 2.06 (inactive). As for `CCOc1ccc(/C=C2/SC(=S)N(CC(=O)O)C2=O)cc1`, the figure is -0.21 (inactive). On to `O=C(O)c1cc2c(s1)CS(=O)(=O)C2`, for which the z-score is -3.92 (active). The value for `CCN1C(=O)/C(=C2/Sc3ccccc3N2C2CCCCC2)SC1=S` was -0.02 (inactive).

For the molecule `CN(C)/C=C/C(=O)C(Cc1ccc(Cl)cc1)Cc1ccc(Cl)cc1`, the z-score is -0.33 (inactive). As for `COc1ccc(OC)c(-n2c(=S)[nH]c3cc(C(=O)Nc4ccc(OC)c(OC)c4)ccc3c2=O)c1`, the figure is -1.08 (inactive); as for `N#Cc1c(-c2ccccc2)cc(-c2ccccc2)c(C#N)c1N`, 21 (inactive).

For the molecule `Cc1ccc(S(=O)(=O)c2cnc(SCC(=O)N3CCCc4ccccc43)[nH]c2=O)cc1`, the z-score is -0.55 (inactive). The value for `O=C1/C(=C/c2ccc(Br)cc2)C=C(c2ccccc2)N1c1ccccc1Br` was -0.72 (inactive); that for `COc1ccc2oc(=O)c(C(=O)O)cc2c1` was 31.1 (inactive).

Consider `CN(C)C=NC(=O)c1ccc(Oc2ncc(C(F)(F)F)cc2Cl)cc1`, for which the z-score was -0.275 (inactive). The value for `CCOC(=O)c1cc2cccnc2nc1C` was -0.34 (inactive). As for `CC1(C)CC2(CCCN(CC#N)C2)CCS1` (centres undefined), the figure is 0.425 (inactive); as for `C/C(=N\NC(=O)C1CCCCC1)c1cccs1`, -0.47 (inactive); as for `O=C(NCCO)c1ccc(/C=N/O)nc1`, 0.075 (inactive). As for `CC12CCC(C(=O)O)(CC1=O)C2(C)C` (centres undefined), the figure is -0.19 (inactive).

In the case of `C=CCn1c(=S)sc2c(SCC(=O)N3CCc4ccccc43)ncnc21`, the z-score is 1.31 (inactive). As for `COc1cc(C(=O)Nc2c3c(nn2-c2cccc(C)c2C)CS(=O)(=O)C3)cc(OC)c1OC`, the figure is 0.345 (inactive). As for `COC(=O)c1c(NC(=O)c2c(-c3c(Cl)cccc3Cl)noc2C)sc2c1CCCC2`, the figure is -0.55 (inactive); as for `O=c1[nH][nH]c(=O)c2c(N=Cc3c[nH]c4ccccc34)cccc12`, 57.4 (inactive); as for `CC(=O)Nc1ccccc1C(=O)OCC(=O)Nc1nc2ccccc2s1`, -0.695 (inactive). As for `COc1cc2c(cc1OC)C(c1ccc(Cl)cc1)NC(=O)C2` (centres undefined), the figure is -0.115 (inactive). In the case of `CC1CCc2c(sc(NC(=O)c3sc4ccccc4c3Cl)c2C(=O)OC(C)C)C1` (centres undefined), the z-score was -0.045 (inactive). With `Cc1cccc(N2CCN(C(=O)c3cccc(N4C(=O)C5C6C=CC(C6)C5C4=O)c3)CC2)c1C` (centres undefined), the z-score is -0.42 (inactive). The value for `O=C(/C=C/c1cn(-c2ccccc2)nc1-c1ccc(F)cc1)NCc1cccnc1` was 2.33 (inactive). On to `ClCCOc1nc(N2CCOCC2)nc(N2CCOCC2)n1`, for which the z-score was -0.68 (inactive). As for `COc1ccc([N+](=O)[O-])cc1/C=C1\C(=O)NC(=O)N(c2ccc(Cl)cc2)C1=O`, the figure is -0.64 (inactive); as for `CCCCCNC(=O)c1ccc2c(c1)[nH]c(=S)n1c3ccccc3nc21`, -0.3 (inactive). The value for `C=CCNC(=S)Nc1ccn(Cc2ccccc2C)n1` was -0.535 (inactive). Turning to `N#C/C(=C\C=C\c1ccccc1)c1nc2ccccc2[nH]1`, the z-score was 2.54 (inactive).

Regarding `CCOc1ncccc1C(=O)Nc1cccc(C(F)(F)F)c1`, the z-score is -0.145 (inactive).

On to `N#CC(=C1C(=O)c2ccccc2C1=O)c1nc2ccccc2[nH]1`, for which the z-score is -4.36 (active). The value for `O=C(NCCCN1CCCCC1)c1cc(-c2ccncc2)nc2ccccc12` was 0.14 (inactive); that for `O=c1c(-c2cc3ccccc3o2)[n+]([O-])c2ccccc2n1O` was 2.82 (inactive); that for `COc1ccc(C2CC(=O)C3=C(C2)Nc2ccc4ccccc4c2C3c2ccc3c(c2)OCO3)cc1` (centres undefined) was 1.5 (inactive). The value for `O=C(O)CC(CC(=O)Oc1ccccc1N1CCCC1)c1ccccc1` (centres undefined) was -0.435 (inactive); that for `COC(=O)Nc1c(C)n(C)n(-c2ccccc2)c1=O` was 0.115 (inactive); that for `COc1cccc(C(=O)c2cc3ccc(O)cc3oc2=O)c1` was -6.04 (active). As for `NC(=O)CCc1cn(-c2ccccc2)nc1-c1ccccc1`, the figure is -0.045 (inactive). In the case of `Cc1cc2c(cc1C)CSC(c1cc(Cl)cc(Cl)c1O)SC2`, the z-score is -0.005 (inactive) and -0.385 (inactive). As for `O=c1oc2ccccc2cc1-c1nc(-c2ccc(Cl)cc2)cs1`, the figure is 0.955 (inactive). As for `O=C(NCCc1ccccc1)c1cc2c(s1)CS(=O)(=O)C2`, the figure is 0.17 (inactive); as for `CC(=O)Nc1ccc2c(c1)OCCOCCOCCO2`, -0.015 (inactive). The value for `COc1cc2c(C(=O)NCCC(C)C)cn(C)c(=O)c2cc1OC` was 0.63 (inactive); that for `O=C(C1CCN(S(=O)(=O)c2ccc3[nH]c4c(c3c2)CCCCC4)CC1)N1CCCC1` was -0.165 (inactive); that for `COc1ccc(C2Nc3ccccc3C(=O)N2c2ccccc2)cc1CSc1nc2ccccc2s1` (centres undefined) was 34.5 (inactive).

As to `Cc1ccc2cc(C)c(C)cc2c1`, the z-score was -0.345 (inactive). As for `Cc1ccc(C(=O)N/C(=C\c2ccccc2)C(=O)Nc2c(C)n(C)n(-c3ccccc3)c2=O)cc1`, the figure is -0.355 (inactive); as for `Cc1ccccc1C(=O)N1CCc2c([nH]c3ccccc23)C1`, 0.37 (inactive); as for `O=C(CC(NCc1ccco1)C(=O)O)Nc1cccc(C(F)(F)F)c1` (centres undefined), -0.155 (inactive). `O=C(O)c1ccccc1-c1ccccc1C(=O)Nc1nccs1`: the z-score was 0.375 (inactive). As for `CCN1C[C@]2(OC(=O)c3ccccc3NC(C)=O)CC[C@H](OC)[C@@]34C2C[C@@H]([C@@H]13)[C@@]1(O)C[C@H](OC)[C@H]2CC4[C@]1(O)[C@H]2OC` (some centres undefined), the figure is 7.48 (inactive); as for `CCNC(=O)C(=O)Nc1cccc(C(F)(F)F)c1`, 0.01 (inactive). As for `O=C1c2ccccc2C(=O)N1CC1c2ccccc2CCN1S(=O)(=O)c1cccc2nsnc12` (centres undefined), the figure is -0.52 (inactive). As for `CC(=O)c1cc(Cl)cc(Cl)c1OC(=O)c1c(-c2c(Cl)cccc2Cl)noc1C`, the figure is -0.58 (inactive); as for `Nc1[nH]c(=S)sc1C(=O)Nc1nccs1`, -5.56 (active); as for `O=C(Oc1ccc(C=Nc2cccc(Br)c2)cc1)c1ccccn1`, -0.36 (inactive). `CC(C)CCOc1ccc(C(=O)C(C)C)cc1`: the z-score is 0.445 (inactive). As for `Cc1cccc(-c2noc(-c3ccc(OC(F)(F)F)cc3)n2)c1`, the figure is -0.145 (inactive); as for `CCCCOc1ccc(C(=O)Nc2ccc3nc(SCC(=O)NCC4CCCO4)sc3c2)cc1` (centres undefined), 0.345 (inactive). As for `Nc1c(C(=O)O)noc1C(=O)c1ccccc1`, the figure is 2.44 (inactive). For `CCC(C)c1ccc(N2C(=O)C=CC2=O)cc1` (centres undefined), the z-score is -0.045 (inactive). As for `O=C(COc1ncn(-c2ccccc2)n1)N/N=C/c1cc(OCc2ccccc2)cc(OCc2ccccc2)c1`, the figure is -1.07 (inactive); as for `Cc1nc(Nc2ccc(S(N)(=O)=O)cc2)nc(Nc2ccc(S(N)(=O)=O)cc2)c1Br`, -0.56 (inactive).

Turning to `COc1ccc(CN2C(=O)CC(C(=O)Nc3ccc(F)cc3)SC2=Nc2ccccc2)cc1` (centres undefined), the z-score was -0.02 (inactive). As for `O=C(OCCN1C(=O)c2ccccc2C1=O)c1ccc(Cl)cc1`, the figure is 0.395 (inactive); as for `C=CCOC(=O)c1cc(-c2ccc(/C=C3/NC(=S)NC3=O)o2)ccc1Cl`, 0.96 (inactive). As for `COc1ccc(CSc2nc(N)nc(-c3cccs3)c2C#N)cc1`, the figure is 3.26 (inactive); as for `Cc1c(NC(=O)c2cccnc2)c(=O)n(-c2ccccc2)n1C`, -0.255 (inactive) and -5.24 (active); as for `CCc1ccc(NC(=O)Cc2csc(C)n2)cc1`, -0.185 (inactive).

The values are drawn from PubChem BioAssay AID492967 (ICCB-Longwood Screening Facility, Harvard Medical School, 2010).
